# FBW7 act: activators of human E3 ligase FBW7 | AlphaScreen FBW7–phospho-cyclin E peptide binding, activator screen | 650,000 compounds, 0.13% hits | normalized activity (activation), % at 26.1 µM; in the data active = normalized activity above about 1.9%;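 also: purified mutant Fbw7 with reduced substrate affinity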
# MITF primary: blocks human microphthalmia-associated transcription factor; inhibition, % at 2.6 µM; 650,000 compounds, 0.91% hits; AlphaScreen MITF homodimerization, bead proximity signal; O75030; in the data active = inhibition above about 50%;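 also: 0% = vehicle wells with protein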
# TEAD-YAP block: TEAD-YAP interaction inhibition; 640,000 compounds, 1.4% hits; inhibition, % at 9.12 µM; HEK-TIYL cells, TEAD-Gal4/YAP UAS-luciferase luminescence; in the data active = inhibition above about 32%;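 also: 0% = median of test compound wells and 100% = reference inhibitor wells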
# GPR151 activ: activators of human GPR151; Q8TDV0; PathHunter beta-arrestin GPR151 cells, luminescence; activation, % at 11.2 µM; 650,000 compounds, 1% hits; AID 1508602; in the data active = activation above about 4.9%;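 also: 0% = median of compound wells and 100% = cells with positive control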
# Target sequence (Q8TDV0 whole entry, looked up): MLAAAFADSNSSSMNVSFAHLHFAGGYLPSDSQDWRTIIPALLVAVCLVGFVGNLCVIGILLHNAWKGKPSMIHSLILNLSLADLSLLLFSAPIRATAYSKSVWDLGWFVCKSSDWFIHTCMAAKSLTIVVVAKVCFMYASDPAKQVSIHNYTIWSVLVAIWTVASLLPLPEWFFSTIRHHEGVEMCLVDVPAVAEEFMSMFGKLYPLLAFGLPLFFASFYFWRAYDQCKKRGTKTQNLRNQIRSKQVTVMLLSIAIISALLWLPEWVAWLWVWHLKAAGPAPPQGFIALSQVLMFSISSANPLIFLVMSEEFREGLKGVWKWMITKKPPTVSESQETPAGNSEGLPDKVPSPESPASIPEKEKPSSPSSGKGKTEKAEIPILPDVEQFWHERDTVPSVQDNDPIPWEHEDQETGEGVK
# GPR151 conf act: confirmation of human GPR151 activators. shares compounds with GPR151 activ. GPR151 PathHunter beta-arrestin cells, luminescence, 90 min; % of EA-reagent control over plate median. activation, % at 11.2 µM. 6,700 tested, under 10 active;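 active = mean percent activation across replicates above the confirmation screen cutoff of 4.91%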
# GPR119 counter: GPR119 activation, counter-screen for GPR151 activators; shares compounds with GPR151 activ; GPR119 PathHunter beta-arrestin cells, luminescence, 90 min; 0 = compound-well median, 100 = enzyme-acceptor control; activation, % at 11.2 µM; 6,700 compounds, 0.3% hits; AID 1508611;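 active = mean percent activation in the counterscreen above 29.09%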;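 also: counterscreen on off-target GPR119 to flag nonselective hits from the GPR151 activator screen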
# * marks the source's active call; other numbers are inactive results; x = not tested or not shown; ! = not active in a repeat. Hits are enriched below; roughly 3.5% of the tested compounds scored in any of these assays.
SMILES,FBW7 act,MITF primary,TEAD-YAP block,GPR151 activ,GPR151 conf act,GPR119 counter
C=CCSc1ncnc2sc(C)c(C)c12,0.1,5.8,0.0,5.3*,-0.3,4.5
CN1CCN(CC(=O)NCc2ccc(F)cc2)CC1,-0.1,21.4,-4.9,0.8,x,x
CCOC(=O)Cc1csc(NC(=O)CSc2nc(C)cc(C)n2)n1,-0.1,-1.8,-3.2,5.6*,-0.3,-0.7
COCCCn1c(=O)[nH]c2ncc(-c3cc(OC)c(OC)c(OC)c3)nc21,-0.6,9.2,-9.8,6.0*,-0.2,8.8
O=S(=O)(c1cccc(-c2nnc(SCCOc3ccccc3)o2)c1)N1CCOCC1,0.2,10.2,1.0,6.5*,0.0,8.9
O=C(Nc1ccc(Nc2cc(-n3ccnc3)ncn2)cc1)C(c1ccccc1)c1ccccc1,0.3,20.6,27.5,1.0,x,x
Nc1nc2ccc(Oc3ccccc3)cc2s1,0.4,2.7,1.2,8.9*,-0.5,-3.0
CC(C)c1ccc(-c2nn(-c3ccccc3)c(=O)c3ccccc23)cc1,0.0,-6.0,1.8,5.2*,0.7,-5.0
Cc1cccc(NC(=O)COc2cc(C)c(Br)c(C)c2)n1,0.5,7.5,9.1,-2.1,x,x
C=CCNC(NC(=O)c1ccc(C)cc1)C(Cl)(Cl)Cl (centres undefined),0.0,10.2,-7.8,0.1,x,x
CC1(C)Cc2ccccc2/C(=C/C(=O)Nc2ccc([N+](=O)[O-])cc2)N1,0.3,-16.5,-5.2,5.5*,0.7,11.5
Cc1cccc(-n2c(SCC(=O)Nc3nccs3)nnc2-c2cccnc2)c1C,-0.2,-24.3,-1.1,-0.8,x,x
CCOCCn1c(=NC(=O)CN2C(=O)CCC2=O)sc2cc(Br)ccc21,-0.2,-2.7,10.4,5.8*,0.0,3.7
CCC(=O)Nc1nnc(SCc2cccc(Cl)c2)s1,0.1,0.0,-1.7,-0.4,x,x
COc1ccc([N+](=O)[O-])cc1C1=N/C(=C/c2ccc(Br)cc2)C(=O)O1,0.0,12.2,4.2,0.3,x,x
CCOC(=O)c1c(NC(=O)c2ccc([N+](=O)[O-])cc2)sc(C(=O)OC)c1C,0.0,-2.4,5.8,5.3*,-0.1,-11.4
CN1CC(=O)N(CCCC(=O)OCc2ccc(C#N)cc2)C1=O,-0.1,-1.0,-1.9,7.7*,1.1,7.3
CCC(=O)Nc1nc(C)c(C(=O)NCc2ccccc2)s1,-0.1,-4.5,5.1,0.6,x,x
O=C(Cc1ccccc1)Nc1ccc(Br)cc1,0.0,-0.3,-9.8,0.4,x,x
CCC1CCCCN1C(=O)CSc1nc2ccccc2n1CC(=O)NC1CC1 (centres undefined),0.0,-4.3,9.6,-0.6,x,x
N#C/C(=C\c1cn(Cc2ccc(Cl)c(Cl)c2)c2ccccc12)c1nc2ccccc2n1Cc1ccc(Cl)cc1,0.2,15.2,-1.3,-0.3,x,x
Nc1nc(Nc2ccccc2)cc(-c2cccs2)n1,-0.2,6.8,-56.5,6.2*,0.5,0.3
O=C(c1c[nH]c2ccc(S(=O)(=O)N3CCCCCC3)cc2c1=O)N1CCOCC1,-0.1,13.8,1.4,10.8*,-0.1,4.4
O=C(Nc1cc2ccccc2cc1NC(=O)c1ccc(Cl)cc1)c1ccc(Cl)cc1,-0.1,2.0,-4.0,5.6*,1.4,19.2
CCc1ccc(-c2nc3cc(NC(=O)c4cccc(C)c4)ccc3o2)cc1,-0.1,9.1,1.3,8.2*,0.1,-3.7
SMILES,FBW7 act,MITF primary,TEAD-YAP block,GPR151 activ,GPR151 conf act,GPR119 counter
COc1ccc(/C=C2\C=C(c3ccccc3)N(c3ccc(-c4ccccc4)cc3)C2=O)cc1,0.1,6.5,7.9,7.0*,1.2,5.6
O=S(=O)(Nc1ccc2oc3c(c2c1)CCCC3)c1ccc(Br)cc1,0.1,10.3,1.4,-0.4,x,x
O=C(Nc1cccc(F)c1)C1CCCN1C(=O)Nc1cccc(F)c1 (centres undefined),0.1,-0.6,-4.3,-0.8,x,x
CCSCCOC(=O)C1=C(C)NC2=C(C(=O)CC(c3ccccc3)C2)C1c1cc(Br)c(O)c(OC)c1 (centres undefined),0.0,-11.2,11.1,-0.8,x,x
CCCCNC(=O)CCCCCn1c(=O)[nH]c2cc(OC)c(OC)cc2c1=O,0.0,-8.6,1.6,-0.4,x,x
Cc1ccc(-n2cnnn2)c(S(=O)(=O)N2CCOCC2)c1,-0.1,1.2,6.3,5.4*,0.1,5.6
Cc1ccc(C(=O)c2oc3ccc(NC(=O)c4ccco4)cc3c2C)cc1,0.0,9.4,14.8,7.8*,0.2,-5.1
Cc1cc(OCC(=O)NN2CCOCC2)ccc1[N+](=O)[O-],0.3,-9.5,-4.0,5.0*,0.0,5.2
CCCNc1nnnc2c1cnn2-c1ccccc1,0.1,8.1,-33.8,0.5,x,x
Nc1nnc(Cc2cccc(Br)c2)s1,-0.2,11.0,0.9,11.1*,1.2,21.6
COC(=O)c1c(NC(=O)CSc2nnc(C)s2)sc(C(C)=O)c1C,0.0,4.7,2.6,7.4*,0.2,6.7
O=C1c2cccnc2C(=O)N1c1ccccc1I,-0.6,10.6,12.7,1.1,x,x
Cc1nc(NCCNC(=O)Cc2ccccc2)cc(-n2cccn2)n1,-0.1,-9.4,-7.0,1.0,x,x
Cc1cc(C)nc(SCC(=O)Nn2cnnc2)n1,0.2,-19.2,2.0,7.1*,-0.2,-12.7
C=CCN(c1ccc(C(=O)Nc2ccc(Cl)cc2)cc1)S(C)(=O)=O,0.2,10.2,11.4,9.2*,2.7,15.5
Cn1cccc1-c1nc2ccc(N)cc2[nH]1,-0.1,13.4,-20.5,6.3*,-1.1,-16.4
N#C/C(=C/c1ccc(F)cc1)c1ccc(C#N)cc1,0.2,10.1,-8.2,8.3*,0.3,0.6
Cc1nc(SC2CCCCC2=O)c(C#N)c(-c2cccs2)c1C(=O)Nc1ccccc1 (centres undefined),0.0,3.4,8.3,5.1*,-1.0,-8.1
CCOC(=O)c1ccc(NC(=O)CN(Cc2ccccc2)S(=O)(=O)c2ccc(Cl)cc2)cc1,1.4,19.3,-8.8,0.1,x,x
NNC(=O)CCCNS(=O)(=O)c1ccc([N+](=O)[O-])cc1,-0.1,-0.3,0.4,5.7*,1.2,6.4
C[C@H](O)[C@H]1NC(=O)[C@H]2CN(C(=O)c3ccc4ccccc4c3)CCN2C1=O,0.1,-1.6,6.5,6.2*,1.2,13.4
Cc1ccc(C(=O)NNC2=NCCC2)cc1,0.5,-0.6,-6.4,5.6*,0.4,6.0
Cc1ccc(C2C3=C(CC(C)(C)CC3=O)Nc3n[nH]c(C)c32)cc1 (centres undefined),0.1,5.7,8.6,8.4*,-0.2,0.0
Cc1cc(C(=O)O)c(C)n1-c1ccc(Br)cc1,0.0,17.6,-1.9,2.1,x,x

# High-throughput results (PubChem BioAssay)
